# Where “and” joins values, the source holds several entries; their conditions need not be identical. Equal values may be shown once. Hit rate of the full screen: of about 16,000 compounds, about 5,800 (36%) were called active. About 23% were inconclusive and are not listed. Calls come from the whole dose curve; as a rule, active = well fitted curve in the direction sought with a large enough effect; inconclusive = small, poorly fitted or top-dose-only effect, or effect the other way; inactive = no such curve, though single readings can be large or run the other way. This is one part of the list. Square brackets hold non-standard residues; d marks the D form. Peptide text beside a SMILES is read from it.
# Biological target: Cytochrome P450 2C19 (Homo sapiens) (UniProt P33261)
# Sequence (P33261 whole entry, looked up): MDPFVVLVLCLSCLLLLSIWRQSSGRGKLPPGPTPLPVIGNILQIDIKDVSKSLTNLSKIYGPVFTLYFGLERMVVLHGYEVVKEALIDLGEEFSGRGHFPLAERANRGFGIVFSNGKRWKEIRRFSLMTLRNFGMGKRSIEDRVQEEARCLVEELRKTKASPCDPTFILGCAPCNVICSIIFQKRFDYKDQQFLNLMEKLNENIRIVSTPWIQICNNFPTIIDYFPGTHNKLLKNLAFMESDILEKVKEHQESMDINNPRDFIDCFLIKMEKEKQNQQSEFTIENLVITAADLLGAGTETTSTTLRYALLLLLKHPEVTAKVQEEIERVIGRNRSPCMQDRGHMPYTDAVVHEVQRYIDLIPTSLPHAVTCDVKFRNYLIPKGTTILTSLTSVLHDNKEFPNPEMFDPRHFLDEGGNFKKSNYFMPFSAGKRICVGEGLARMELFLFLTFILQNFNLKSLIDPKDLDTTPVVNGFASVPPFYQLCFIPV
# Experiment: Cytochrome panel assay with activity outcomes
# Conditions: recombinant CYP, pro-luciferin dealkylation, luminescence, p450-cyp2c19; series mostly up to 57.1 µM; activity, negative = inhibition: at the top concentration
# % is set by controls: 0 for no effect and ±100 for the full control effect.
Compound,"activity, negative = inhibition",AC50
COc1ncc2nc(-c3cccs3)c(=O)n(CCC#N)c2n1,-1.19% (inactive),
CC(/C=C/c1ccccc1)=N/NC(=O)CNC(=O)c1ccc2c(c1)OCO2,-24.7% (inactive),
CN(C)S(=O)(=O)c1cc([N+](=O)[O-])ccc1N1CCCCCC1,,5010 nM (active)
CC(C)[C@H](CO)Nc1nc(Nc2ccc(C(=O)O)c(Cl)c2)c2ncn(C(C)C)c2n1,-34.9% (inactive),
O=C(O)c1cscc1Cc1cccs1,-1.48% [at 11.4 µM] (inactive),
COc1ccc(N2CCN(S(=O)(=O)c3ccc4c(c3)CCCC4)CC2)c([N+](=O)[O-])c1,,2000 nM (active)
Cc1cc(N=Cc2c(CO)cnc(C)c2O)c(N=Cc2c(CO)cnc(C)c2O)cc1C.[Zn],-22.1% [at 11.4 µM] (inactive),
COc1cccc(Nc2ncc3nc(-c4cc(F)cc(F)c4)c(=O)n(CCC#N)c3n2)c1,-0.627% (inactive),
Cc1ccc(S(=O)(=O)/C=C\C#N)cc1,,5010 nM (active)
CCOC(=O)N/N=C1/C[C@@H](O)[C@@H](O)[C@@H]2[C@@H]3C(=O)N(Cc4ccc5c(c4)OCO5)C(=O)[C@H]3CC[C@H]12,-2.19% [at 11.4 µM] (inactive),
CCCCOC(=O)C1=C(C)Nc2ncnn2C1c1cc(OC)ccc1OC (configuration not stated),,20000 nM (active)
O=C(CSc1nccn1-c1ccccc1)c1ccc(Cl)cc1,,447 nM (active)
O=C(O)CSc1cc(-c2ccccc2)nc2ccccc12,1.28% [at 11.4 µM] (inactive),
Cc1cnc(CNc2ncncc2-c2ccoc2)cn1,-27.2% (inactive),
Cc1noc(C)c1-c1nc(Nc2ccccc2)c2ccccc2n1,0.272% (inactive),
CN(C)c1ccc(-c2cncnc2Nc2ccccc2)cc1,,316 nM (active)
CS(=O)(=O)c1ccccc1-c1nc(-c2cc(C(F)(F)F)cc(C(F)(F)F)c2)no1,-26.9% (inactive),
CS(=O)(=O)N1CCC2(CC1)CN(c1cccc(-c3ccccc3)c1)C2,-17.6% (inactive),
N#Cc1ccc(CN2CCC3(CC2)CCN(S(=O)(=O)c2ccccc2)CC3)cc1,5.6% (inactive),
O=C(Nc1cccc(F)c1)N1CC2(CCN(C(=O)c3cc(C(F)(F)F)cc(C(F)(F)F)c3)CC2)C1,-18.1% (inactive),
NCC(=O)N[C@H](CO)C(=O)O (H-Gly-[dS]-OH),-0.959% [at 11.4 µM] (inactive),
Cc1cccc(NC(=O)C2(c3ccccc3)CC2(Cl)Cl)c1 (configuration not stated),,1000 nM (active)
Cn1cccc1C(=O)N1CCC2(CC1)CCN(c1cccc(-c3ccccc3)c1)CC2,-39.8% (inactive),

Compound,"activity, negative = inhibition",AC50
Clc1ccccc1-c1nccc(-n2ccnc2)n1,,2510 nM (active)
Oc1ccccc1C(Sc1nc2ccccc2s1)Sc1nc2ccccc2s1,,3160 nM (active)
CC[C@]1(O)C[C@@H]2CN(CCc3c([nH]c4ccccc34)[C@](C(=O)OC)(c3cc4c(cc3OC)N(C=O)[C@H]3[C@@](O)(C(=O)OC)[C@H](C(=O)OC)[C@@]5(CC)C=CCN6CC[C@]43[C@H]65)C2)C1,-33.8% (inactive),
COCCn1c(=O)c(-c2cc(F)cc(F)c2)nc2cnc(N3CCNCC3)nc21,-41.5% (inactive),
CCOC(=O)C1=C(C)N=C2c3ccccc3C(=O)C2C1c1ccc(Cl)cc1 (configuration not stated),,631 nM (active)
CCN1C(=O)[C@H]2[C@H]3[C@H](O)[C@H](O)C/C(=N/NC(=O)OCc4ccccc4)[C@H]3CC[C@@H]2C1=O,-7.17% [at 11.4 µM] (inactive),
CS(=O)(=O)Nc1ccc([N+](=O)[O-])cc1Oc1ccccc1,-27.8% [at 25.6 µM] (inactive),
CC1CCN(c2cc(N3CCC(C)CC3)c([N+](=O)[O-])cc2/C=C(\C#N)c2nn(-c3ccccc3)c(N)c2C#N)CC1,,447 nM (active)
N#Cc1c(NC(=O)C(F)(F)F)sc2c3c(=O)c4ccccc4c(=O)c=3oc3ccccc3c12,,501 nM (active)
CCN(CC)CC#CCC(C)(c1ccccc1)c1ccccc1,,447 nM (active)
CN(CCC(=O)O)S(=O)(=O)c1ccccc1,-21.5% [at 11.4 µM] (inactive),
O=C(O)c1ccc(Oc2nc3ccccc3s2)cc1,,3980 nM (active)
Oc1ccc(Cl)cc1Cc1cc(Cl)cc(Cc2cc(Cl)ccc2O)c1O,,1260 nM (active)
O=C(O)/C=C\c1cnc[nH]1,-4.94% (inactive),
C=C(C)COc1ccc2c(c1)CCC1C2CC[C@]2(C)C(=O)/C(=N/O)CC12 (some centres not stated),19.2% [at 11.4 µM] (inactive),
O=C(NCCCc1ccccc1)c1cccs1,,2510 nM (active)
COc1ccc2nc3oc(C(=O)NCc4cccs4)cc3cc2c1,-60.4% (inactive),
Cn1c(=O)c2[nH]c([C@@H]3CC(=O)C[C@H](c4nc5c([nH]4)c(=O)n(C)c(=O)n5C)N3)nc2n(C)c1=O,1.66% [at 11.4 µM] (inactive),
O=C(CSc1nc2ccccc2[nH]1)Nc1c(F)cccc1F,,8910 nM (active)
COc1ccc(O[C@H]2C=C[C@@H](c3ccccc3)O[C@H]2CO/N=C2/[C@H]3O[C@@H]3[C@@H](O)[C@H]3[C@H]2CCn2c(=O)n(-c4ccccc4)c(=O)n23)cc1,,2510 nM (active)
Cc1ccccc1Cn1cc(NC(=O)CSc2nc3c(c(C(F)(F)F)n2)CCc2ccccc2-3)cn1,,3980 nM (active)
CCC(=O)Nc1cc2c(cc1C(=O)c1ccccc1)OCCO2,,14100 nM (active)
Cc1nn(-c2ccccc2)c(Cl)c1C(=O)Nc1c(C)n(C)n(-c2ccccc2)c1=O,-5.57% (inactive),

Compound,"activity, negative = inhibition",AC50
CC1(C)S[C@@H]2[C@H](C(=O)O)N=C(Cc3ccccc3)N2[C@H]1C(=O)O,28.2% [at 11.4 µM] (inactive),
COc1cc(/C=C2\SC(=S)N(Nc3ccccc3)C2=O)cc(OC)c1OC,,11200 nM (active)
O=C1CCCC=C1[C@@H](O)COCc1ccccc1,-32.2% [at 11.4 µM] (inactive),
Nc1ncnc2c1nc(Br)n2[C@H]1O[C@H]2COP(=O)(O)O[C@H]2[C@@H]1O,-28.5% (inactive),
Clc1cc2c(c(CSC3=NCN(CC4CC4)CN3)c1)OCOC2,10.2% [at 11.4 µM] (inactive),
COc1cccc(Nc2ncc3nc(-c4ccccc4)c(=O)n(Cc4cccs4)c3n2)c1,-21% (inactive),
C[C@@]12CCC(=O)C=C1CC[C@@H]1[C@@H]2[C@H](O)C[C@]2(C)[C@@H]1CC[C@]2(O)C(=O)COC(=O)CCC(=O)O,35.7% (inactive),
COc1ccccc1-c1cc(-n2ccnc2)ncn1,,2000 nM (active)
CS(=O)(=O)c1nc(-c2ccccc2)cc(-c2ccccc2)c1C#N,,794 nM (active)
Cc1ccccc1C(=O)NN(C)c1nc2ccccc2nc1C(F)(F)F,,355 nM (active)
CS(=O)(=O)Nc1cccc(-c2cncnc2Nc2ccccc2)c1,-23.9% (inactive),
Nc1ccccc1N=Nc1c(S(=O)(=O)O)cc2cc(S(=O)(=O)O)cc(O)c2c1O,-13.7% [at 11.4 µM] (inactive),
O=C(Cn1c(SCC(=O)N2CCc3ccccc3C2)nc2ccccc21)NC1CCCC1,,10000 nM (active)
Cc1c(NC(=O)Cn2ccc([N+](=O)[O-])n2)c(=O)n(-c2ccccc2)n1C,-13.2% (inactive),
Cc1nn(Cc2ccc(Cl)cc2)c(C)c1NC(=O)CSc1nc2c(c(C(F)(F)F)n1)CCc1ccccc1-2,,2820 nM (active)
O=C(CC1(O)CCCCC1)OC1CCCC1,,1580 nM (active)
CN(Cc1ccco1)c1ncnc2ccc(-c3cccc(C#N)c3)cc12,,6310 nM (active)
O=c1oc2cc(Oc3c([N+](=O)[O-])cc(C(F)(F)F)cc3[N+](=O)[O-])ccc2c2c1CCCC2,,2820 nM (active)
CC[C@H](CN(C)C)C(=O)c1ccco1,8.39% [at 11.4 µM] (inactive),
COCCn1c(=O)c(-c2cccs2)nc2cnc(N(C)C)nc21,-26.2% (inactive),
Nc1ccc(N2C(=O)c3ccccc3C2=O)c(Cl)c1,-14.9% (inactive),
COc1ccc(N2CCN(c3nc(Nc4ccc(F)cc4)nc(OC)n3)CC2)cc1,-29% (inactive),
Cc1nc2cnc(Oc3ccccc3)nc2n(C2CC2)c1=O,-18.6% (inactive),

Compound,"activity, negative = inhibition",AC50
O=C(O)c1ccc2c3c1cccc3c(=O)n1c3ccccc3nc21,,3980 nM (active)
CCC/C=C(\CCC)C(NC(=O)c1ccc(-c2ccccc2)cc1)c1ccc(C(=O)OC)cc1 (configuration not stated),10.8% (inactive),
C=CCNc1oc(/C=C/c2ccccc2)nc1C#N,,4470 nM (active)
CCC(C)NC(=O)Cn1cnc2sc(C)cc2c1=O (configuration not stated),,inactive
COc1ccc(O[C@H]2C=C[C@@H](c3ccccc3)O[C@H]2COC(=O)CC/C(C)=N\OC[C@@H](O)[C@H]2O[C@H]3OC(C)(C)O[C@H]3[C@@H]2O)cc1,,5.01 nM (active)
CON(C)C(=O)c1nnc2c3ccccc3n(S(=O)(=O)c3ccc(C)cc3)c2n1,16% [at 11.4 µM] (inactive) and 19.4% [at 11.4 µM] (inactive),
COc1cccc([C@H]2Oc3ccc(OC)cc3/C(=N\O[C@@H](C)c3cn([C@H](CO)Cc4ccccc4)nn3)[C@@H]2O)c1,-44.2% [at 11.4 µM] (inactive),
Cn1ncc([N+](=O)[O-])c1C(=O)N1CCOCC1,-1.66% (inactive),
CC(C)c1cc(C(F)(F)F)nc(NNc2nc(C(C)C)cc(C(F)(F)F)n2)n1,,2510 nM (active)
CS(=O)(=O)N1CCC[C@@]2(CCN(c3ccncc3)C2)C1,-44.5% (inactive),
Cc1cccc(NC(=O)C23CCC(C)(C2Br)C3(C)C)c1 (configuration not stated),,4470 nM (active)
Cc1nc2c(C(=O)NCc3ccc4c(c3)OCO4)c[nH]n2c(=O)c1Cc1ccccc1F,,14100 nM (active)
Cc1ccccc1-c1nc(-n2ccnc2)c2ccccc2n1,,5010 nM (active)
CCn1c(O)c(/C=N/N=C2CCCC2)c2ccc(C3=NNC(=O)CC3)cc21,-24.3% (inactive),
CCCn1cnc2c(SCc3ccc(Cl)cc3)nc(N)nc21,,501 nM (active)
O=C(c1ccc(Br)cc1)c1cc([N+](=O)[O-])ccc1N1CCCCC1,,1260 nM (active)
CCOc1ccc(C(Nc2ccc(C)cc2)P2(=O)OCC(C)(C)CO2)cc1 (configuration not stated),,25100 nM (active)
CCc1nnc(NC(=O)CCC(=O)NCc2ccccc2OC)s1,13.2% (inactive),
Brc1cc2c(cc1/C=N/Nc1nc(N3CCCC3)nc(N3CCOCC3)n1)OCO2,,7940 nM (active)
Cn1ncc2c(Cl)ncnc21,-3.14% [at 11.4 µM] (inactive),
O=C(/C=C/c1ccc2c(c1)OCO2)NCCSCc1cccc(Cl)c1,,3160 nM (active)
CC1(C)CC(=O)C2=C(C1)Nc1cc3c(cc1C2c1ccc(F)cc1)OCO3 (configuration not stated),,4470 nM (active)
Cc1cc(N2CCN(C)CC2)n2nc(-c3ccc(Cl)cc3)nc2n1,4.95% [at 11.4 µM] (inactive),
